From PubChem BioAssay (Tox21)
Records with an inconclusive call do not appear. Activity calls are given as the source filed them. Unless noted, calls follow the shape of the dose curve; as a rule, active = well fitted curve in the direction sought with a large enough effect in the repeat runs; inconclusive = weak or mixed curves; inactive = no such curve, though single readings can be large; an effect the other way counts as inactive or inconclusive.

Experiments:
[1] = qHTS assay to identify small molecule antagonists of the vitamin D receptor (VDR) signaling pathway - cell viability counter screen (AID 743225); also: % is scaled to controls: 0 for no effect and ±100 for the full control effect; nearly all actives have a fitted effect of over 50% in size
Summary of the method: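 Read-out: CellTiter-Glo luminescence measured 30 min after reagent addition at room temperature. Cells were VDR-bla HEK 293T exposed 16 h at 37C, 5% CO2, to compound with 3 nM final calcitriol agonist.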

[2] = qHTS assay to identify small molecule agonists of the NFkB signaling pathway (AID 1159509; active = well fitted curve in the direction sought with a large enough effect in the signal ratio in the repeat runs, not every such curve was filed as active; the % refers to the signal ratio; also: series mostly up to about 61 µM; % is scaled to controls: 0 for no effect and ±100 for the full control effect)
Summary of the method: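 Pathway activation was measured in ME-180 cells stably expressing beta-lactamase under NF-kB response element control. Substrate cleavage was read as the 460/530 nm emission shift after 5 hr compound incubation.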

[3] = qHTS assay to identify small molecule agonists of the endoplasmic reticulum stress response signaling pathway (AID 1159516; active = well fitted activation curve with a large enough effect in the signal ratio in the repeat runs, not every such curve was filed as active; the % refers to the signal ratio; also: % is scaled to controls: 0 for no effect and ±100 for the full control effect)
Summary of the method: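 HeLa ESRE-bla reporter line; cpd 5 h, 37 C/5% CO2; LiveBLAzer B/G FRET substrate 2 h RT; ex 405, em 460/530 nm.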

[4] = qHTS assay to identify small molecule antagonists of the retinoid-related orphan receptor gamma (ROR-gamma) signaling pathway - cell viability counter screen (AID 1159520); also: % is scaled to controls: 0 for no effect and ±100 for the full control effect; nearly all actives have a fitted effect of over 50% in size
Summary of the method: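 Cytotoxicity was read from cellular ATP (CellTiter-Glo luminescence) after 16 hr at 37 C with 1 uM doxycycline induction. The inducer was added 2 hr after compound transfer to Tet-on ROR gamma CHO cells.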

[5] = biological target: Nuclear receptor ROR-gamma (Homo sapiens) (UniProt P51449); test: qHTS assay to identify small molecule antagonists of the retinoid-related orphan receptor gamma (ROR-gamma) signaling pathway (AID 1159521;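 also: CHO cells with doxycycline inducible ROR-gamma driving an RORE luciferase reporter; top concentration of the series differs between compounds; % is scaled to controls: 0 for no effect and ±100 for the full control effect; nearly all actives have a fitted effect of over 50% in size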)
Summary of the method: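 CHO Tet-on RORγ, RORE-luc reporter. Cpd 2 h pre-incubation, then dox hyclate 1 uM final, 16 h, 37 C/5% CO2. ONE-Glo luminescence; decrease = antagonist.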

[6] = qHTS assay to identify small molecule agonists of the AP-1 signaling pathway - cell viability counter screen (AID 1159525; calls by dose curve; also: nearly all actives have a fitted effect of over 55% in size)
Summary of the method: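 Intracellular ATP by Cell Titer Glo luminescence (30 min, RT) in the same ME-180 AP-1-bla wells after the 5 h compound exposure at 37 °C. Normalised to tetra n-octyl ammonium bromide and DMSO controls.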

[7] = qHTS assay to identify small molecule agonists of the AP-1 signaling pathway (AID 1159526; calls by dose curve; also: % is scaled to controls: 0 for no effect and ±100 for the full control effect)
[8] = biological target: Retinoic acid receptor RXR-alpha (Homo sapiens) (UniProt P19793); test: qHTS assay to identify small molecule agonists of the RXR signaling pathway (AID 1159527; calls by dose curve; also: % is scaled to controls: 0 for no effect and ±100 for the full control effect; nearly all actives have a fitted effect of over 35% in size)
Sequence of Retinoic acid receptor RXR-alpha (Homo sapiens) (P19793 whole entry, looked up): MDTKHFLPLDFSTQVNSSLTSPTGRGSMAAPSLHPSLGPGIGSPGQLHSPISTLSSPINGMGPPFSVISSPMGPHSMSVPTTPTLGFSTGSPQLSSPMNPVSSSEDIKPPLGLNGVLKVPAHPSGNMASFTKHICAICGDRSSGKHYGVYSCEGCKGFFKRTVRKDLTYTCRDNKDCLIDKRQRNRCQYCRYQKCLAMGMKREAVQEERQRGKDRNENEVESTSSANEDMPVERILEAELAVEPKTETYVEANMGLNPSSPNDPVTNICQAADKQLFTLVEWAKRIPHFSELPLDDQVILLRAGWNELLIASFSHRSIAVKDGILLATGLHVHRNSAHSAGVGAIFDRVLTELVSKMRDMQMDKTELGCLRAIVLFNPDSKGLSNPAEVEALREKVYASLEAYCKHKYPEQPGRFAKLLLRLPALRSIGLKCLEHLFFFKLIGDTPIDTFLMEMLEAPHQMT
Summary of the method: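 Read-out: beta-lactamase FRET ratio (405 nm excitation, 460 and 530 nm emission) after 2 hr substrate loading at room temperature. Cells were RXR-alpha-UAS-bla HEK 293T treated with compounds for 16 hr in 2% charcoal-stripped FBS medium.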

[9] = qHTS assay to identify small molecule agonists of the RXR signaling pathway - cell viability counter screen (AID 1159529); also: series mostly up to about 77 µM; % is scaled to controls: 0 for no effect and ±100 for the full control effect; nearly all actives have a fitted effect of over 50% in size
Summary of the method: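 HEK 293T RXRa-bla cells, 2% CS-FBS; 5 h settle; cpd 16 h 37 C, 5% CO2; CellTiter-Glo 30 min RT, luminescence. Tetraoctyl ammonium bromide as positive control.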

[10] = qHTS assay to identify small molecule antagonists of the retinoid acid receptor (RAR) signaling pathway - cell viability counter screen (AID 1159551); also: % is scaled to controls: 0 for no effect and ±100 for the full control effect; nearly all actives have a fitted effect of over 35% in size
Summary of the method: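 C3RL4 RARE-luciferase line; cpds + retinol 1 uM final, 6 h, 37 C/5% CO2; CellTiter-Glo ATP luminescence, 30 min RT.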

[11] = qHTS assay to identify small molecule antagonists of the retinoic acid receptor (RAR) signaling pathway (AID 1159552)
Summary of the method: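 Cells of the C3RL4 line were seeded, incubated overnight, then dosed with compounds in DMSO followed immediately by retinol (1 uM final). Six hours later luciferase detection reagent went in; signal was measured after 30 min at RT.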

[12] = qHTS assay to identify small molecule agonists of the retinoic acid receptor (RAR) signaling pathway (AID 1159553); also: % is scaled to controls: 0 for no effect and ±100 for the full control effect
Summary of the method: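 RARE-luc C3RL4 cells; overnight attachment 37 C/5% CO2; compound (DMSO) 6 hr; luciferase reagent, 30 min RT; luminescence read-out.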

[13] = qHTS assay to identify small molecule agonists of the endoplasmic reticulum stress response signaling pathway - cell viability counter screen (AID 1159517; calls by dose curve)
Summary of the method: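 ESRE-bla HeLa cells (1,500/well) were plated overnight at 37 C and exposed to compounds for 5 hr. After the 2 hr beta-lactamase substrate read, CellTiter-Glo went into the same wells, and luminescence was read after 30 min at room temperature.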

[14] = qHTS assay to identify small molecule agonists of the NFkB signaling pathway - cell viability counter screen (AID 1159515; calls by dose curve; also: series mostly up to about 61 µM; % is scaled to controls: 0 for no effect and ±100 for the full control effect; nearly all actives have a fitted effect of over 55% in size)
Summary of the method: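 ME-180 NFkB-bla cells, 2,000/well; overnight attach; compound 5 hr, 37 C/5% CO2; LiveBLAzer substrate 1.5 hr RT; then CellTiter-Glo in same wells, 30 min RT, luminescence read.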

[15] = qHTS assay to identify small molecule antagonists of the estrogen related receptor (ERR) signaling pathway - cell viability counter screen (AID 1224818)
Summary of the method: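 Fluorescence from CellTiter-Fluor, read 30 min after reagent addition at 37 C, measured viability of ERR cells exposed to compounds for 17.5 h. Cells had settled 6 h before dosing.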

[16] = qHTS assay to identify small molecule antagonists of the estrogen related receptor (ERR) signaling pathway (AID 1224819)
Summary of the method: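 Luminescence readout (One-Glo, 30 min, RT) of ERR cell line after 18 h compound exposure at 37 C; cells seeded 2,000/well, pre-incubated 6 h, compounds pinned from DMSO stocks.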

[17] = qHTS assay to identify small molecule agonists of the estrogen related receptor (ERR) signaling pathway (AID 1224820); also: % is scaled to controls: 0 for no effect and ±100 for the full control effect
Summary of the method: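 An ERR cell line provided by NTP was seeded at 2,000 cells per well and allowed to settle for 6 h before compounds in DMSO were added. After 18 h at 37 C, luciferase activity was measured by One-Glo luminescence.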

[18] = tested on: estrogen-related receptor alpha (ERRalpha) with PGC-1alpha coactivator, human; test: qHTS assay to identify small molecule antagonists of the estrogen related receptor signaling pathway with the pleiotropic PPARgamma coactivator (PGC) (AID 1224821; calls by dose curve)
Summary of the method: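 A PGC/ERR cell line supplied by NTP is seeded, allowed 6 h at 37 C, and treated with test compounds in DMSO for 18 h. Signal is then measured as luciferase luminescence using One-Glo.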

[19] = qHTS assay to identify small molecule antagonists of the estrogen related receptor signaling pathway with the pleiotropic PPARgamma coactivator (PGC) cell viability counter screen (AID 1224822)
Summary of the method: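 Fluorescence read-out of CellTiter-Fluor after 30 min at 37 C; PGC/ERR cells, 2,000 per well, had been exposed to DMSO-dissolved compounds for 17.5 h following a 6 h pre-incubation.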

[20] = qHTS assay to identify small molecule agonists of the estrogen related receptor signaling pathway with the pleiotropic PPARgamma coactivator (PGC) (AID 1224823); also: % is scaled to controls: 0 for no effect and ±100 for the full control effect
Summary of the method: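 Compounds dissolved in DMSO are added by pin tool to PGC/ERR cells that have settled for 6 h, and incubation continues 18 h at 37 C. Reporter output is measured as One-Glo luminescence.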

COc1ccc(C=O)cc1O
inactive: Potency [1] | outcome [2] | outcome [3] | Potency [4] | Potency [5] | Potency [6] | outcome [7] | Potency [8] | Potency [9] | Potency [10] | Potency [11] | Potency [12]

C/C=C/CC#N
inactive: Potency [1] | outcome [2] | Potency [13] | Potency [4] | Potency [5] | outcome [7] | Potency [10] | Potency [11] | Potency [12]

ClC(Cl)(Cl)Cl
inactive: Potency [1] | outcome [2] | outcome [3] | Potency [13] | Potency [4] | Potency [5] | Potency [6] | outcome [7] | Potency [8] | Potency [11]

COc1cccc(C=O)c1
inactive: Potency [1] | outcome [2] | outcome [3] | Potency [13] | Potency [4] | Potency [5] | Potency [6] | outcome [7] | Potency [8] | Potency [9] | Potency [11] | Potency [12]

OP(O)c1ccccc1
inactive: Potency [1] | outcome [2] | outcome [3] | Potency [13] | Potency [4] | Potency [5] | outcome [7] | Potency [10] | Potency [11] | Potency [12]

C1CN2CCC1CC2
inactive: Potency [1] | outcome [2] | outcome [3] | Potency [13] | Potency [4] | Potency [5] | Potency [6] | outcome [7] | Potency [9] | Potency [10] | Potency [11] | Potency [12]

BrCc1ccc(Br)cc1
inactive: Potency [1] | outcome [14] | outcome [3] | Potency [13] | Potency [4] | Potency [5] | Potency [6] | outcome [7] | Potency [8] | Potency [9] | Potency [10] | Potency [11] | Potency [12]

O=S1(=O)OCCO1
inactive: Potency [1] | outcome [2] | outcome [3] | Potency [13] | Potency [4] | Potency [5] | outcome [7] | Potency [8] | Potency [11] | Potency [12]

CCCC[N+](=O)[O-]
inactive: Potency [1] | outcome [2] | outcome [3] | Potency [13] | Potency [4] | Potency [5] | outcome [7] | Potency [8] | Potency [9] | Potency [10] | Potency [11] | Potency [12]

ClCCCCCCCl
inactive: Potency [1] | outcome [2] | outcome [3] | Potency [13] | Potency [4] | Potency [5] | Potency [6] | outcome [7] | Potency [8] | Potency [9] | Potency [10] | Potency [11] | Potency [12]

ClCCCCl
inactive: Potency [1] | outcome [2] | Potency [4] | Potency [5] | Potency [6] | outcome [7] | Potency [8] | Potency [9] | Potency [10] | Potency [11]

COC[C@@H](NC(C)=O)C(=O)NCc1ccccc1
inactive: Potency [1] | outcome [2] | outcome [3] | Potency [13] | Potency [4] | Potency [5] | outcome [7] | Potency [8] | Potency [9] | Potency [10] | Potency [11] | Potency [12]

CN(C)C1CCCCC1
inactive: Potency [1] | outcome [2] | outcome [3] | Potency [4] | Potency [5] | outcome [7] | Potency [8] | Potency [9] | Potency [11] | Potency [12]

O=C(O)C(F)(F)C(F)(F)C(F)(F)C(F)(F)C(F)(F)C(F)(F)F
inactive: Potency [1] | outcome [3] | Potency [13] | Potency [4] | Potency [5] | Potency [6] | outcome [7] | Potency [8] | Potency [9] | Potency [10] | Potency [12]

CCOc1cc(OP(=S)(OC)OC)nc(CC)n1
inactive: Potency [1] | outcome [14] | outcome [3] | Potency [13] | Potency [4] | Potency [5] | Potency [6] | outcome [7] | Potency [8] | Potency [9] | Potency [11] | Potency [12]

C=CCCC#N
inactive: Potency [1] | outcome [14] | Potency [13] | Potency [4] | Potency [5] | Potency [6] | outcome [7] | Potency [8] | Potency [9] | Potency [10] | Potency [11] | Potency [12]

CCCCCCC(=O)CCCCCC/C=C/C[C@@H](O)[C@H](O)[C@@](N)(CO)C(=O)O
inactive: Potency [1] | outcome [14] | outcome [3] | Potency [13] | activity, negative = cytotoxicity [4] 4.11% [at 19 µM] | activity change, negative = inhibition [5] -12.3% [at 19 µM] | activation [7] -2.3% [at 15.8 µM] | activation [8] 1.63% [at 15.8 µM] | activity change, negative = cytotoxicity [9] 2.42% [at 15.8 µM] | activity, negative = inhibition [11] 6.01% [at 19 µM] | Potency [12]

Cc1cccc2sc3nncn3c12
inactive: Potency [1] | outcome [14] | outcome [3] | Potency [13] | Potency [4] | Potency [5] | Potency [6] | outcome [7] | Potency [8] | Potency [9] | Potency [11] | Potency [12]

CCCN1CCC[C@@H]2Cc3[nH]ncc3C[C@H]21
inactive: Potency [1] | outcome [14] | Potency [13] | Potency [4] | Potency [5] | outcome [7] | Potency [8] | Potency [9] | Potency [10] | Potency [11] | Potency [12] | outcome [15] | outcome [16] | outcome [17] | outcome [18] | outcome [19] | outcome [20]

O=c1[nH]oc2c1CCNC2
inactive: Potency [1] | outcome [14] | outcome [3] | Potency [13] | Potency [4] | Potency [5] | outcome [7] | Potency [8] | Potency [9] | Potency [10] | Potency [11] | Potency [12] | outcome [15] | outcome [16] | outcome [17] | outcome [18] | outcome [19] | outcome [20]

NNC(N)=O
inactive: Potency [1] | outcome [14] | outcome [3] | Potency [13] | Potency [4] | Potency [5] | Potency [6] | outcome [7] | Potency [8] | Potency [9] | Potency [10] | Potency [11] | outcome [15] | outcome [19]

CC(Cc1ccccc1)NCCn1cnc2c1c(=O)n(C)c(=O)n2C (centres undefined)
inactive: Potency [1] | outcome [14] | outcome [3] | Potency [4] | Potency [5] | Potency [6] | outcome [7] | Potency [8] | Potency [9] | Potency [10] | Potency [11]

CCCCOC(C)=O
inactive: outcome [14] | outcome [3] | Potency [13] | Potency [4] | Potency [5] | Potency [6] | outcome [7] | Potency [9] | Potency [10] | Potency [11] | Potency [12]
